Among the data in PubChem BioAssay AID2014 (Sanford-Burnham Center for Chemical Genomics, 2009) are inhibition values, retold here.

By inhibition is commonly meant the change of the read-out against control, counted positive when it falls.

This experiment addresses Polyadenylate-binding protein 1 (Homo sapiens) (UniProt P11940). Put plainly: blockers of PABP interaction with poly(A) – biochemical, fluorescence polarization, uHTS, primary screen (AID 2014).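 Further: calls also rest on retests at 20 µM and on dose response follow-up.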 To be noted: PABP-poly(A) RNA binding, stronger effect = higher value. (Polarisation of emitted light reports the rotation of a fluorescent probe.)

Screen size: about 290,000 compounds; about 3,000 (1%) were called active. How the calls were made is not given here. Shown is part of a subset that was picked to be rich in actives.

Polyadenylate-binding protein 1 (Homo sapiens), sequence (P11940 whole entry, looked up): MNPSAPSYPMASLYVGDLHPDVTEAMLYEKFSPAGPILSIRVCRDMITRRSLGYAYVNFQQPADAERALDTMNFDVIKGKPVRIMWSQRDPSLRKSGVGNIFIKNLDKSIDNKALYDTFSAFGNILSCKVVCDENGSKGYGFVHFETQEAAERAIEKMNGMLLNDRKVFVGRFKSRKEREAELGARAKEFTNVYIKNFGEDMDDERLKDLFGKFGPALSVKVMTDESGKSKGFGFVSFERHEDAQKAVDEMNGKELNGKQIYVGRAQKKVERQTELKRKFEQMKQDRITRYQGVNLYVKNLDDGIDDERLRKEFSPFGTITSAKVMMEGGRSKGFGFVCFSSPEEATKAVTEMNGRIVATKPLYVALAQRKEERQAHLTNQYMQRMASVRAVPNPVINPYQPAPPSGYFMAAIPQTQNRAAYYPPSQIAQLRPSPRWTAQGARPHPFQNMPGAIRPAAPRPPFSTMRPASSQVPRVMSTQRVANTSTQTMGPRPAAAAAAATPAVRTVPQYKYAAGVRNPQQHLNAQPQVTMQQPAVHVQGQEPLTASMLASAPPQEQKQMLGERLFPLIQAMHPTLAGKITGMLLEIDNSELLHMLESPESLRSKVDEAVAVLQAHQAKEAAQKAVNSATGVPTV

For `O=C(c1ccc(Br)o1)N(c1ccccn1)C1CCCCC1`, the inhibition is -4.7% (active) (at 35 µM) and 75.2% (confirmation repeats, at 20 µM). As to `Cc1cc(=O)n2[nH]c(-c3cccc(Cl)c3)cc2n1`, where the note is “at 35 µM”, the inhibition is 1.6% (inactive). For `O=C(NCC(=O)N1CCN(c2ccccc2F)CC1)c1cccs1`, the inhibition (at 35 µM) was 7.4% (inactive). Still for that read-out and setting: as for `COc1ccc(N2CCN(C(=O)Cn3cnc4sc(C)c(S(=O)(=O)N5CCOCC5)c4c3=O)CC2)cc1`, the figure is -2.8% (inactive); as for `CCOC(=O)[C@@H]1[C@H]2COc3cc(OC)ccc3[C@@H]2N2C(=O)N(c3cccc(C)c3)C(=O)[C@@]12C`, 7.6% (inactive); as for `CC(C)c1ccc(S(=O)(=O)N2CCC3(CC2)OCCO3)cc1`, -6.1% (inactive).

Regarding `CC[C@H]1CN2CCc3cc(OC)c(OC)cc3[C@@H]2C[C@@H]1C[C@H]1NCCc2cc(OC)c(OC)cc21`, the inhibition (at 35 µM) is 1.5% (inactive).

Consider `COCCCNS(=O)(=O)c1cccc(S(=O)(=O)c2cccc(S(=O)(=O)NCCCOC)c2)c1`, for which, where the note is “at 35 µM”, the inhibition is -6.2% (inactive). Same read-out and setting: to `CN(C)S(=O)(=O)c1cccc(-c2nn(-c3ccccc3)cc2/C=C2\SC(=S)N(CC(=O)O)C2=O)c1` belongs 38.3% (inactive). The same measure, in the same setting: to `Cc1cc(C)c(C#N)c(SCc2[nH]nc3c2C(c2ccccc2)C(C#N)=C(N)O3)n1` (configuration not stated) belongs -7.3% (inactive); to `CCOC(=O)c1c(C)[nH]c2c1-c1ccccc1C(=O)C2=O`, -3.9% (inactive). For the compound `Cc1ccc(OCC(=O)NC(C)c2ccccc2)c([N+](=O)[O-])n1` (configuration not stated), the inhibition is 51.1% (inactive) (at 35 µM) and -6.6% (confirmation repeats, at 20 µM). Take `CCCCCCc1cc2cc(-c3nnc(-c4ccccc4)o3)c(=O)oc2cc1O`: for the setting “at 35 µM”, the inhibition was 102% (active).

Turning to `CC(=O)c1ccc(OC(=O)N2CCOCC2)cc1`, under “at 35 µM”, the inhibition is -1.2% (inactive). Same read-out and setting: to `CC1=NN(C(N)=S)C(=O)C1N=Nc1cc(Cl)ccc1Cl` (configuration not stated) belongs 11.1% (inactive); to `O=C(CCN1C(=O)[C@@H]2Cc3ccccc3CN2C1=O)NCc1ccccc1`, 1.7% (inactive). The same measure, in the same setting: as for `COc1ccc(CC(NC(C)=O)C(=O)NC2CCN(C(=O)c3ccc(Cl)cc3)CC2)cc1` (configuration not stated), the figure is 3.2% (inactive). Consider `Cc1cc(C)cc(OCC(=O)NNC(=O)CCN2C(=O)c3ccccc3C2=O)c1`, for which the inhibition by setting is: (at 35 µM) 116% (active); (confirmation repeats, at 20 µM) 74.1%. On to `Cc1nc(-c2ccc(F)cc2)c(CC(=O)N2CCN(S(=O)(=O)c3ccc(F)cc3)CC2)s1`, for which, under “at 35 µM”, the inhibition is 6.2% (inactive). On the same count and under the same terms, to `O=C(NCCCc1ccccc1)c1cc(COc2c(F)cccc2F)on1` belongs -3.7% (inactive); to `O=C(CCC1CCN(C(=O)c2cccc(Cl)c2F)CC1)Nc1ccccc1`, -10.6% (inactive); to `Cc1cc(Cl)c2oc(C(=O)N3CCC(O)(c4ccccc4)CC3)c(C)c2c1`, 3.6% (inactive). As to `CCOC(=O)C1=C(C)NC(=S)NC1c1cccs1` (configuration not stated), the inhibition (at 35 µM) is 3.2% (inactive). With `CC(=O)Nc1ccc(/C=N/Nc2ccc(C(=O)c3c(C)cc4ccccn34)cc2[N+](=O)[O-])cc1`, under “at 35 µM”, the inhibition was 9% (inactive). Still for that read-out and setting: as for `COCCn1c(SCC(=O)Nc2nc(C)cs2)nnc1C(C)C`, the figure is 2.9% (inactive); as for `CC(=O)c1cnc(SCCN2C(=O)c3ccccc3C2=O)nc1C`, -5.5% (inactive); as for `CN1/C(=C\C(=O)c2cccnc2Cl)C(C)(C)c2ccccc21`, -4.7% (inactive). On to `COc1ccc(-c2csc(Nc3ccc(O)cc3)n2)cc1`, for which the inhibition (at 35 µM) is 6.1% (inactive). Turning to `C=CCNC(=S)/N=c1/ccccn1Cc1ccccc1`, the inhibition (at 35 µM) is 12.9% (inactive).

As to `Cc1cccc(NC(=O)/C(=C\c2ccco2)NC(=O)c2ccccc2)c1`, where the note is “at 35 µM”, the inhibition was 52.1% (active).

Turning to `COc1ccccc1CN1CC(C(=O)NCCc2cn[nH]c2)CCC1=O` (configuration not stated), the inhibition (at 35 µM) is 27% (inactive). Same read-out and setting: as for `O=C(N/C(=C\c1ccc([N+](=O)[O-])cc1)C(=O)N1CCCCC1)c1ccco1`, the figure is 4.9% (inactive).

Turning to `Cc1cccc2c1cnn2C(=O)CCC(=O)NC1CCCCC1`, the inhibition (at 35 µM) was -10.3% (inactive). Still for that read-out and setting: as for `COc1cc(CCC(=O)N2CCN(c3ccccc3Cl)CC2)cc(OC)c1OC`, the figure is 9.6% (inactive); as for `Cc1ccc(C(=O)O)cc1-c1ccc(/C=C2\SC(=O)N(CC(=O)Nc3ccc4c(c3)OCO4)C2=O)o1`, 62.5% (active); as for `Cc1onc(C(=O)Nc2ccc3c(c2)OCO3)c1[N+](=O)[O-]`, 1.4% (inactive). `Oc1ccc(N=Cc2sc3ccccc3c2Cl)cc1`: the inhibition (at 35 µM) was -14% (active) and the inhibition (confirmation repeats, at 20 µM) was found to be 68.6%. Turning to `CCOc1ccc(N(CC)S(=O)(=O)c2cccc3nsnc23)cc1`, the inhibition runs as follows: (at 35 µM) 51% (inactive); (confirmation repeats, at 20 µM) 37.2%. With `CCOc1cc(CN2CCCC(CO)(Cc3ccc(F)cc3F)C2)ccc1OC` (configuration not stated), the inhibition (at 35 µM) is 4.9% (inactive). Still for that read-out and setting: as for `COc1ccc(NS(=O)(=O)c2ccc(F)cc2F)cn1`, the figure is 70.3% (active).

Take `O=C(N/N=C/c1c(Cl)[nH]c2ccccc12)c1sc2ccccc2c1Cl`: the inhibition (at 35 µM) is -2.8% (inactive).

Turning to `CCN1CCN(CCNC(=O)c2ccc(/C=C3/Sc4ccccc4N(Cc4cccc(C)c4)C3=O)cc2)CC1`, the inhibition reads like this: (at 35 µM) 60.2% (active); (confirmation repeats, at 20 µM) 75.8%. `CCSc1nnc(NC(=O)c2ccc(C)cc2)s1`: for the setting “at 35 µM”, the inhibition is -4.4% (inactive). Regarding `COc1ccc(C(=O)N(C)CC(O)c2ccccc2)cc1OC1CCN(C(C)=O)CC1` (configuration not stated), the inhibition (at 35 µM) is -3.1% (inactive). Turning to `COc1ccccc1C1=Nc2cccc3cccc(c23)N1`, the inhibition by setting is: (at 35 µM) 65.3% (active); (confirmation repeats, at 20 µM) 86.4%. On to `O=C(NNS(=O)(=O)c1ccccc1)c1cnn(-c2ccc(Cl)cc2)c1C(F)(F)F`, for which the inhibition (at 35 µM) is 11.5% (active) and the inhibition (confirmation repeats, at 20 µM) was 102%. Regarding `Clc1ccc(CN2CCCCCC2)cc1Cl`, the inhibition (at 35 µM) is 17.8% (inactive). Same read-out and setting: as for `CCOc1ccccc1NC(=O)Cc1cccs1`, the figure is 4.2% (inactive). On the same count and under the same terms, as for `COc1ccc(CCn2c(-c3ccco3)nc3nc4ccccc4nc32)cc1OC`, the figure is 12.4% (inactive).
